# VDR inhibitor – Inhibitors of the vitamin D receptor (VDR): qHTS. Vitamin D3 receptor (Homo sapiens), P11473. VDR-SRC2-3 peptide fluorescence polarization, 2 h. Potency, µM, inactives show max response, negative = inhibition, most hits filed as inhibitors. hit rate 0.93% among 400,000. AID 504847, 2011; note: % is set by controls: 0 for no effect and ±100 for the full control effect
# Target sequence (P11473 whole entry, looked up): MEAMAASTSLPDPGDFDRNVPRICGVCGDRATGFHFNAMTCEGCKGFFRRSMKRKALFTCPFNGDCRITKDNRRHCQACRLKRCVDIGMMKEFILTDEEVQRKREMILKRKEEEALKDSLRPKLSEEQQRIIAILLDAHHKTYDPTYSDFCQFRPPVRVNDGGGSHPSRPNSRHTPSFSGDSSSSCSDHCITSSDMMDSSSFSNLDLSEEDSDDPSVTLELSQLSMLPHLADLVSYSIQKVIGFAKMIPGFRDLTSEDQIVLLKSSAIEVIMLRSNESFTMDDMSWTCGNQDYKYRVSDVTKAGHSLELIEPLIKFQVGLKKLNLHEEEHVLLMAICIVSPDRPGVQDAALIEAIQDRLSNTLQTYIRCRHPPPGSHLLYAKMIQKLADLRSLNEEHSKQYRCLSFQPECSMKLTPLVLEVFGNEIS
#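 FP read-out; VDR + SRC2-3 coactivator peptide; 23 nl compound by pintool; 2 h RT incubation; reagents held at 4 deg C, protected from light.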
# HP1b binding inh – HTS for Inhibitors of HP1-beta Chromodomain Interactions with Methylated Histone Tails; Chromobox protein homolog 1 (Homo sapiens), P83916; AlphaScreen HP1-beta / biotin-H3K9me3 peptide binding; Potency, µM (top dose mostly 114 µM), without a hit: at the top dose activity change, negative = inhibition, most hits filed as inhibitors; hit rate 0.56% among 390,000; note: nearly all actives have a fitted effect of over 70% in size
# Target sequence (P83916 whole entry, looked up): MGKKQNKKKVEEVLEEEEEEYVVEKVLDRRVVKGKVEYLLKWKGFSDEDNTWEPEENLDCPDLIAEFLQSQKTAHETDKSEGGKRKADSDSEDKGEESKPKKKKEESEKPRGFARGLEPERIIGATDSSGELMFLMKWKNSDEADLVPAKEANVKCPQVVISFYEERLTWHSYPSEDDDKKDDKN
#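 HP1-beta protein (50 nM final) preincubated 30 min at room temperature with biotinylated H3(1-18)K9me3 peptide (50 nM) in PBS pH 7.4, 0.01% Tween-20, then compound added for 30 min. AlphaScreen streptavidin donor/nickel chelate acceptor beads (10 ug/mL final), 30 min dark, luminescence read.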
# JMJD2A Tudor inh – qHTS Assay for Inhibitors of JMJD2A-Tudor Domain. Lysine-specific demethylase 4A (Homo sapiens), O75164. AlphaScreen JMJD2A-Tudor / H3K4me3 peptide binding. Potency, µM (series often up to 114 µM), inactives show at the highest dose activity change, negative = inhibition, most hits filed as inhibitors. hit rate 4.4% among 390,000; note: % is set by controls: 0 for no effect and ±100 for the full control effect; nearly all actives have a fitted effect of over 50% in size
# L3MBTL1 block – qHTS Assay for the Inhibitors of L3MBTL1 | Potency, µM (series often up to 57.1 µM), inactives show at the highest dose activity, negative = inhibition, actives largely listed as inhibitors | hit rate 0.66% among 230,000 | Lethal(3)malignant brain tumor-like protein 1 (Homo sapiens), Q9Y468 | AlphaScreen L3MBTL1–H3K9me1 peptide binding; note: % is set by controls: 0 for no effect and ±100 for the full control effect; nearly all actives have a fitted effect of over 60% in size
#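 Displacement of a biotinylated histone H3(1-15) peptide monomethylated at Lys9 (75 nM) from L3MBTL1 (50 nM) was measured by AlphaScreen after a 30 min room-temperature compound incubation; cefsulodin titration served as intraplate control.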
# BAZ2B inh – qHTS Assay for Inhibitors of BAZ2B. hit rate 4.4% among 360,000. Potency, µM (highest dose often 114 µM), without a hit: at the top dose activity change, negative = inhibition, actives largely listed as inhibitors. AlphaScreen BAZ2B-H3K14Ac peptide displacement. Bromodomain adjacent to zinc finger domain protein 2B (Homo sapiens), Q9UIF8; note: % is set by controls: 0 for no effect and ±100 for the full control effect; nearly all actives have a fitted effect of over 60% in size
#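 Inhibition is scored as reduced AlphaScreen emission. The BAZ2B/b-H3(5-23)K14Ac complex (50 nM each) in PBS pH 7.4, 0.01% Tween-20 meets compound (up to 110 uM) for 30 min at RT before bead addition.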
# PLK1 PBD block – qHTS for Inhibitors of PLK1-PDB (polo-like kinase 1 - polo-box domain): Primary Screen | Plk1 PBD binding of FITC phosphopeptide, fluorescence polarization | Potency, µM, without a hit: max response, negative = inhibition, hits mostly inhibitors | hit rate 2.8% among 360,000 | AID 720504, 2013; note: series mostly up to about 57 µM; % is set by controls: 0 for no effect and ±100 for the full control effect; nearly all actives have a fitted effect of over 65% in size
# * hit, by the source's call; ? = inconclusive; / = not tested or not shown; [ ] = dose if it differs, or a comment. Hits are enriched below; roughly 6.9% of the tested compounds scored in any of these assays. Calls come from the whole dose curve; as a rule, active = well fitted curve in the direction sought with a large enough effect; inconclusive = small, poorly fitted or top-dose-only effect, or another doubt; inactive = no such curve, though single readings can be large; an effect the other way counts as inactive or inconclusive. Potency is the fitted concentration of half-maximal effect.
SMILES,VDR inhibitor,HP1b binding inh,JMJD2A Tudor inh,L3MBTL1 block,BAZ2B inh,PLK1 PBD block
COc1ccc(CCNC(=O)COC(=O)c2ccc(N3CCCC3=O)cc2)cc1OC,6.0%,21.5%,-13.0%,1.3%,-8.6%,-8.5%
CCOC(CN=c1nc(N(C)C)ss1)OCC,?,21.0%,-22.9%,/,/,6.7µM*
CCOC(=O)C1(Cc2ccccc2C(F)(F)F)CCN(C(C)CCn2cccn2)CC1 (stereo not drawn),13.5%,27.7%,-17.4%,?,44.7µM*,-11.9%
Cc1ccc(Nc2cc(C(=O)NCCc3ccccc3)c3ccccc3n2)c(C)c1,-1.2%,49.6%,-11.7%,/,/,/
Cc1nc(CSc2ccc(Cl)cc2)cc(N2CCOCC2)n1,-3.9%,36.9%,5.3%,8.7%,-4.9%,?
COc1ccc([C@@H]2CC(=O)c3c(O)cc(O[C@@H]4O[C@H](CO)[C@@H](O)[C@H](O)[C@H]4O[C@@H]4O[C@@H](C)[C@H](O)[C@@H](O)[C@H]4O)cc3O2)cc1,-13.4%,/,/,/,/,/
CN(CC(=O)Nc1cccc(F)c1)C(=O)CC1CCCCC1,-15.8%,12.0%,-10.3%,1.2%,10.3%,-4.0%
CC(C)c1cccc(-c2ccc3c(c2)S(=O)(=O)c2cccc(C(=O)NCc4ccco4)c2C3=O)c1,-18.0%,28.4%,?,-25.8%,/,42.3µM*
CCOc1cc(/C=C(\C#N)C(=O)Nc2ccc(OC)cc2)ccc1OCc1cc(=O)n2nc(CC)sc2n1,-23.5%,38.8%,-2.6%,/,0.7%,/
CC/C=C\C/C=C\C/C=C\C/C=C\C=C\C(O)CCCC(=O)O (stereo not drawn),2.9%,/,/,/,/,/
Cn1c(-[n+]2c(-c3ccccc3)cc(-c3ccccc3)cc2-c2ccccc2)nc2cc([N+](=O)[O-])ccc21,-12.0%,17.4%,-9.6%,-13.6%,39.8µM*,-13.4%
CCOc1ccc2cc(C3CC(c4ccco4)=NN3S(C)(=O)=O)c(=O)[nH]c2c1 (stereo not drawn),?,?,50.1µM*,/,-32.4%,?
CCn1c(=O)n(CC)c2cc(N3CCCC3)c(NC(=O)c3ccccc3OC)cc21,3.8%,?,?,/,44.7µM*,-1.3%
COCCNC(=S)N/N=C(\C)c1ccccc1F,-9.8%,?,-16.6%,11.8%,-11.7%,-17.7%
COc1cc(/C=N/NC(=O)CSc2ccccn2)ccc1O,18.2%,39.4%,6.0%,-3.2%,-11.0%,4.6%
CS(=O)(=O)c1cccc(-c2nnc(NC(=O)c3ccc4ncsc4c3)o2)c1,-2.7%,26.6%,?,-7.7%,3.7%,-2.8%
Nc1cccc2[nH]c(C(F)(F)F)nc12,-9.2%,?,?,?,56.2µM*,?
C#CCOCCOCCOCCNc1nc(N2CCN(C(=O)CCCCCCCCCCNC(=O)[C@H]([C@@H](C)CC)n3cc(CCCCN=C(N)N)nn3)CC2)nc(N2CCN(C(=O)CCCCCCCCCCNC(=O)[C@H](CCCCN)n3cc(C[C@@H](C)CC)nn3)CC2)n1,/,/,/,-12.7%,50.1µM*,/
CCCOP(=O)(c1ccc(N(C)C)cc1)C(O)c1ccc(N(C)C)cc1 (stereo not drawn),0.4%,24.1%,8.91µM*,/,-23.2%,-7.4%
CN(C)c1cc2c(cc1NC(=O)c1ccccc1Cl)n(C)c(=O)n2C,-18.6%,16.5%,-12.6%,/,50.1µM*,-3.6%
CC(C)(C)c1ccc(C(=O)NCCOc2ccccc2)cc1,-12.9%,24.3%,-13.7%,-4.3%,?,-20.8%
O=C1C=C(c2ccc(-c3ccccc3)cc2)C[C@@H](c2ccc3c(c2)OCO3)C1,0.5%,33.2%,-11.3%,4.7%,1.9%,4.1%
CCOc1ccc(CCNC(=O)CCc2cn(Cc3ccc(C)cc3)c3ccccc23)cc1,7.7%,16.7%,-20.9%,/,?,/
CCOc1ccc(N/C(C)=C\C(=O)c2ccc3c(c2)OCCO3)cc1,-1.3%,-21.5%,?,-5.4%,25.1µM*,-10.0%
COc1cccc(-c2nc(NCCNC(C)=O)c3ccccc3n2)c1,-0.2%,/,/,/,/,/
SMILES,VDR inhibitor,HP1b binding inh,JMJD2A Tudor inh,L3MBTL1 block,BAZ2B inh,PLK1 PBD block
CCOC(=O)c1c(NC(=O)COc2ccc(Cl)cc2Cl)sc2c1CCCCC2,7.4%,43.0%,3.6%,/,2.4%,/
COc1ccc(/C=C2/C(=O)N(Cc3ccccc3)N=C2C)cc1,?,-0.3%,-24.7%,-15.4%,-6.9%,?
Cc1ccn2c(NC(=O)c3ccccc3)c(-c3ccccc3)nc2c1,-6.6%,22.7%,-15.6%,1.8%,-8.2%,7.5%
CCOc1ccc(C(=O)N/N=C(/C)C2C(=O)c3ccccc3C2=O)cc1,-16.8%,22.1%,35.5µM*,-2.9%,0.9%,-0.1%
CC(C)c1nn2c(=O)cc(COC(=O)c3ccc(NC(=O)C4CCCCC4)cc3)nc2s1,4.6%,37.1%,-13.2%,/,-5.4%,/
CC1(C)CC(=O)C(=Cc2cn(-c3ccccc3)nc2-c2ccc(Cl)cc2)C(=O)C1,?,-0.2%,-19.1%,-6.3%,?,1.19µM*
CCOC(=O)c1c(C)[nH]c(C)c1C(=O)COc1ncnc2ccccc12,?,-22.1%,15.8µM*,/,/,11.9µM*
O=C(NCC1CCCO1)c1ccc2c(c1)N(Cc1ccccc1)C(=O)CS2 (stereo not drawn),-17.8%,12.3%,?,/,-1.2%,29.9µM*
Cc1ccc(NC(=O)CN2C(=O)S/C(=C\c3ccc(-c4cccc(C(=O)O)c4C)o3)C2=O)cc1,/,/,/,/,25.1µM*,/
COc1ccc(C(=O)CSc2nncn2C)cc1,7.3%,22.8%,-6.2%,/,3.1%,-6.3%
CC(=O)Nc1ccc2nc(C3CC3)n(Cc3ccc(Cl)cc3)c(=O)c2c1,-5.1%,24.9%,-5.5%,/,-33.5%,4.6%

# Source: PubChem BioAssay
